Screening results as filed in PubChem.
GLP-1R agonist = qHTS of GLP-1 Receptor Agonists; HEK293 GLP-1R CRE-luciferase, luminescence, 4-6 h; cells express a hypersensitive GLP-1R form; 0.007% of 380,000 active; Potency, µM (doses to about 45.6 µM), for the others: at the highest dose activation, usual class: activators; AID 624172, 2012; Glucagon-like peptide 1 receptor (Homo sapiens), P43220; note: potency is the fitted concentration of half-maximal effect; % of control where 0% means no effect
GLP-1R inv ag = qHTS of GLP-1 Receptor Inverse Agonists (Inhibition Mode); Glucagon-like peptide 1 receptor (Homo sapiens), P43220; HEK293 GLP-1R CRE-luciferase, luminescence, 24 h; GLP-1R form is constitutively active; Potency, µM (highest dose often 38.3 µM), without a hit: top-dose activity change, negative = inhibition, most hits filed as inhibitors; 1.6% of 410,000 active; AID 624417, 2012; note: potency is the fitted concentration of half-maximal effect; % is set by controls: 0 for no effect and ±100 for the full control effect; nearly all actives have a fitted effect of over 55% in size
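GLP-1R inverse agonism mode: basal reporter luminescence in engineered HEK293 cells measured after one day of compound exposure at 37 deg C, with a 12 min room-temperature detection step.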
HEK293 tox = qHTS of GLP-1 Receptor Inverse Agonists: Cytotox Screen; Potency, µM (doses to about 38.3 µM), without a hit: top-dose activity change, negative = inhibition, hits mostly inhibitors; 0.13% of 410,000 active; HEK293 cAMP-luciferase reporter cells, luminescence, 24 h;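 note: loss of luciferase light is scored as toxicity; potency is the fitted concentration of half-maximal effect; % is set by controls: 0 for no effect and ±100 for the full control effect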
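To flag toxic compounds, the library was rerun on cells for 24 hr at 37 deg C and 5% CO2. Viability-linked luminescence was captured 12 min after adding luciferase detection reagent.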
LDHA block = qHTS assay for inhibitors of human lactate dehydrogenase | activity change, % (values are at about 110 or 230 µM) | L-lactate dehydrogenase A chain (Homo sapiens), P00338 | purified LDHA, NADH/diaphorase-resazurin fluorescence; active compounds read low | 0.15% of 480,000 active; in the data active = activity change below about -30%; inconclusive = mostly about -25% to -30%;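 note: plate controls were DMSO wells for no effect and wells without enzyme for full effect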
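Enzyme activity of human lactate dehydrogenase 5 (2 nM; 0.06 mM NADH, 0.2 mM pyruvate, 5 min, RT) is measured via a resazurin/diaphorase fluorescence readout of residual NADH.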
ClpP mod = qHTS Assay for Activators of ClpP | AID 651965, 2013 | 1.9% of 340,000 active | ATP-dependent Clp protease proteolytic subunit (Bacillus subtilis (strain 168)), P80244 | Potency, µM (series often up to 57.5 µM), inactives show at the highest dose activity change, negative = active | purified B. subtilis ClpP, FRET peptide cleavage, 20 min; active = well fitted falling curve with a large enough effect; inconclusive = small, poorly fitted or top-dose-only effect; inactive = no such curve, though single readings can be large or run the other way; note: potency is the fitted concentration of half-maximal effect; the source files actives as falling curves though it sought activators and does not explain the sign; nearly all actives have a fitted effect of over 65% in size
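Purified B. subtilis ClpP, 10 microg/mL final in Tris/HCl pH8 with KCl, BSA, glycerol and Tween-20, cleaved an Abz/nitrotyrosine-quenched decapeptide. Fluorescence (ex 320, em 430) was read at 0 and 20 min at room temperature. Delta was normalized to 5.8 microM ADEP and DMSO/no-enzyme controls.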
p53 reactivator = qHTS assay for re-activators of p53 using a Luc reporter. H1299 p53-A138V BP100-luciferase reporter, luminescence, 24 h. Potency, µM (top dose mostly 92.2 µM), for inactives: at the top dose activity change, positive = activation, actives largely listed as activators. 0.063% of 320,000 active; note: potency is the fitted concentration of half-maximal effect; % of control where 0% means no effect; nearly all actives have a fitted effect of over 45% in size
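H1299 (p53-null), stable ts p53-A138V + BP100-Luc; 1000 cells/well, Opti-MEM/10% FBS; cpd 4 pt, 1:5; 24 h, 37 deg C, 5% CO2; detection reagent 10 min RT; luminescence.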
* = called active by the depositor; i = inactive; ? = inconclusive; / = no result shown. Rows were chosen to be rich in hits. Some 2.9% of all compounds tested hit in one or more screens of this group. Unless noted, calls come from the whole dose curve; as a rule, active = well fitted curve in the direction sought with a large enough effect; inconclusive = small, poorly fitted or top-dose-only effect, or another doubt; inactive = no such curve, though single readings can be large; an effect the other way counts as inactive or inconclusive.

SMILES	GLP-1R agonist	GLP-1R inv ag	HEK293 tox	LDHA block	ClpP mod	p53 reactivator
Cc1cc(C)c(C)c(S(=O)(=O)NCC(=O)N2CCCC2)c1C	3%	0%	7%	-6	1%	-4%
Cc1cc(OCC(=O)Nc2ccccc2N2CCCCC2)ccc1C(C)C	-4%	-27%	11%	-3	-27%	13%
COC1=CC(=O)OC(c2ccc(C(F)(F)F)cc2)C1 (centres undefined)	/	-5%	0%	-10	2%	/
O=C(NCc1ccccc1)Nc1ncnc2c1C(c1ccccc1)c1c(ccc3ccccc13)O2 (centres undefined)	/	/	/	-10	/	/
O=C1CC(/C=C/c2ccncc2)=Nc2ccccc2N1	4%	2.5µM*	-24%	-4	-1%	4%
c1ccc(Cn2c(SCc3cn4cccnc4n3)nnc2-c2ccco2)cc1	4%	0%	-14%	1	16µM*	-1%
COCCNC(=O)c1cc2c(=O)n3cccc(C)c3nc2n1C	-5%	-20%	3%	-1	5%	-8%
COc1ccc(OC)c(-c2nn(-c3ccccc3)cc2C(=O)N2CCc3ccccc3C2)c1	8%	13µM*	15%	1	-25%	-1%
C=CCNc1ncnc2c1[nH]c1ccc(C)cc12	1%	30%	-10%	-4	16µM*	?
CCOC(=O)Nc1c(C(=O)OC)[nH]c2cc(OC)ccc12	1%	-17%	-11%	-4	?	-8%
CC(C)Cn1c(N)c(C(=O)NCC2CCCO2)c2nc3ccccc3nc21 (centres undefined)	6%	?	i	15	28µM*	4%
COc1cccc(NC(=O)N2CCN(c3cccc(C)c3)C(C)C2)c1 (centres undefined)	1%	10µM*	-8%	1	0%	5%
CCCOC(=O)c1ccc(Oc2c(-c3ccc(OC)cc3O)n[nH]c2C)cc1	-23%	8.9µM*	?	-3	1%	-8%
Cc1ccc(CNC(=O)C(Cc2ccccc2)n2cccc2)cc1 (centres undefined)	12%	?	3%	-4	/	-1%
COc1ccccc1NC(=O)c1ccc(NC(=O)COC(=O)CC(NC(=O)c2ccccc2Cl)c2ccccc2)cc1 (centres undefined)	10%	14%	-1%	0	/	0%
C#CCSc1nnc(-c2sc(-c3ccccc3)nc2C)n1C	10%	2%	1%	-8	18µM*	0%
CN(C)c1ccc(NC(=O)COC(=O)Cn2nnc3ccccc32)cc1	-1%	19%	-8%	-8	25µM*	14%
COc1cc(/C=C/C(=O)c2ccc(C)c([N+](=O)[O-])c2)cc(OC)c1O	-6%	10µM*	10%	21	-1%	-2%
CC1=CC(C)C(/C=N/N=C(N)N)C(C)C1 (centres undefined)	-1%	8.9µM*	11%	-7	-2%	-4%
Cc1cccc(-c2nnn(Cc3nnc(NC(=O)c4ccccc4)s3)n2)c1	21%	20%	9%	-6	-3%	23%
COc1cccc2cc(C(=O)NC3CC4CCC3C4)oc12 (centres undefined)	3%	10µM*	-8%	-1	/	5%
CC1CCCCCCC1OC(=O)c1ccccc1C(=O)O (centres undefined)	-2%	-12%	-7%	-8	2%	/
